RORgamma inh = ROR gamma (mouse) transcription inhibition | P51450 | Drosophila S2 Gal4-RORgamma UAS-luciferase reporter, 20 h | Potency, µM (top dose mostly 53.6 µM), without a hit: at the top dose activity change, negative = inhibition, actives largely listed as inhibitors | 310,000 compounds, 5.4% hits; note: nearly all actives have a fitted effect of over 60% in size
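Compounds are pin-transferred onto Drosophila Schneider cells expressing a copper-inducible Gal4–ROR gamma transactivation domain fusion. After 1 hr, copper sulfate is added to 700 uM final; luciferase is read 20 hr later.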
NPSR antagonist = neuropeptide S receptor (human) antagonism, cAMP. CHO-NPSR cells, cAMP TR-FRET, antagonist mode. Potency, µM (titrated, usually from 38.3 µM), without a hit: at the top dose activity change, negative = inhibition, actives largely listed as inhibitors. 220,000 compounds, 1% hits; note: nearly all actives have a fitted effect of over 50% in size
Gal4-VP16 FLuc = Gal4-VP16 reporter inhibition counter-screen | Drosophila S2 Gal4-VP16 UAS-luciferase, luminescence, 20 h | Potency, µM (titrated, usually from 53.6 µM), for the others: top-dose activity, negative = inhibition, usual class: inhibitors | 310,000 compounds, 3.5% hits | AID 2546;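 note: Gal4-VP16 expression switched on by copper sulfate through the metallothionein promoter; nearly all actives have a fitted effect of over 50% in size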
B2AR arrestin = recruits beta-arrestin to the human beta2-adrenergic receptor | P07550 | Potency, µM (doses to about 46.1 µM), inactives show at the highest dose activation, hits mostly activators | beta-arrestin recruitment to beta2AR, cell-based reporter | 330,000 compounds, 0.02% hits;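 note: 0% = DMSO controls and full agonism = EC100 isoproterenol or metaproterenol; nearly all actives have a fitted effect of over 65% in size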
Target sequence (P07550 whole entry, looked up): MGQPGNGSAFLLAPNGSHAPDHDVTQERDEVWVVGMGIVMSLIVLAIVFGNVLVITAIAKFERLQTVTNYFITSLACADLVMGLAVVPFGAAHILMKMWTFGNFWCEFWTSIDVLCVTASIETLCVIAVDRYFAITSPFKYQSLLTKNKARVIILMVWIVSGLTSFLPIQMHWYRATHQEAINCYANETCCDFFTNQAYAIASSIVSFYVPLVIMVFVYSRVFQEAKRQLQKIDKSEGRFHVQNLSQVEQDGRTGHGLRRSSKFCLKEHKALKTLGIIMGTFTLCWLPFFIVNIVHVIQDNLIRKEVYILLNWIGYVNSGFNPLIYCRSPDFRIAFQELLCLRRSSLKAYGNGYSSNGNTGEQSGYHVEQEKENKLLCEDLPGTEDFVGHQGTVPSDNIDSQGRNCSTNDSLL
The depositor's hits bear a star; ? = inconclusive; . = not tested or not shown; [ ] = remark or other dose. An excerpt weighted towards active compounds, which were near 5.7% of everything screened. Calls come from the whole dose curve; as a rule, active = well fitted curve in the direction sought with a large enough effect; inconclusive = small, poorly fitted or top-dose-only effect, or another doubt; inactive = no such curve, though single readings can be large; an effect the other way counts as inactive or inconclusive. Unless noted, % is set by controls: 0 for no effect and ±100 for the full control effect; potency is the fitted concentration of half-maximal effect.

SMILES | RORgamma inh | NPSR antagonist | Gal4-VP16 FLuc | B2AR arrestin
Cc1ccc2ccccc2c1[N+](=O)[O-] | 4.3% | . | -5.0% | .
COc1ccc(C(=O)NC(=S)N2CCN(c3ccccc3O)CC2)cc1 | . | . | . | 0.3%
O=C(CN1C(=O)CCC1=O)Nc1nc(-c2ccccn2)cs1 | -18.0% | 4.6%[46.1 µM] | -13.8% | -0.3%
CCCC(=O)NC(c1ccc2c(c1)OCO2)c1cc(Cl)c2cccnc2c1O (stereo unspecified) | 1.41µM* | -1.8% | 1.26µM* | -0.5%
COc1cnc(-c2ccccn2)nc1Sc1ccccc1Cl | 2.51µM* | -23.4%[46.1 µM] | 10µM* | ?
Cc1nn(CC(=O)NNC(=S)Nc2ccccc2)c(C)c1[N+](=O)[O-] | 8.91µM* | -8.8%[46.1 µM] | 12.6µM* | 0.1%
COc1ccccc1CNc1ncnc2ccc(-c3ccccc3OC)cc12 | ? | . | 22.4µM* | .
CC(/C=N/n1c(-c2ccco2)n[nH]c1=S)=C\c1ccco1 | ? | -13.8% | ? | 0.4%
CCOc1ccc(C(=O)NC(=S)Nc2ccccn2)cc1[N+](=O)[O-] | 0.708µM* | ? | ? | -0.3%
C/C(=N/NC(=O)c1cccs1)c1c(C)[nH]n(-c2nc3ccccc3s2)c1=O | 1.41µM* | -25.5% | 2µM* | -0.2%
S=c1[nH]nc(CSc2nc3ccccc3s2)o1 | 14.1µM* | -6.2%[46.1 µM] | ? | -3.6%
Cc1ccc(S(=O)(=O)N[C@@H](CCc2ccccc2)CC(=O)C(C)(C)C)cc1 | -5.9%[10 µM] | . | 10.6%[10 µM] | .
O=C(Cc1ccccc1)NNC(=O)c1ccccc1C(=O)O | 3.16µM* | 43.8% | 5.4% | 0.4%
C[C@@H]1CCC2[C@](C)(CO)[C@@H](O)CC[C@]2(C)[C@@]12C[C@](CO)(CC(=O)O)CO2 (stereo partly specified) | 0.6% | . | 0.6% | -1.0%
Oc1cc2ccccc2cc1-c1n[nH]c(=S)o1 | -34.5% | -3.9%[46.1 µM] | -1.3% | -0.1%
COc1ccc(CC(=O)NNC(=O)c2ccco2)cc1 | -5.7% | . | -16.5% | -1.0%
COc1cc(C)ccc1OCc1cc(C(=O)N(C)CCCN2CCOCC2)no1 | 27.0% | . | 7.2% | 0.3%
CCOC(=O)CN1NC2(CCCCCC2)NC1=S | 7.08µM* | -4.1% | -17.3% | -0.8%
CC(=O)Nc1ccc(Nc2cc(C)nc3c(-c4ccccc4)cnn23)cc1 | 12.6µM* | -25.3% | 7.94µM* | 0.7%
COCCCNC(=S)NNC(=O)C1CC1c1ccc(C(C)(C)C)cc1 (stereo unspecified) | 4.47µM* | -12.8% | -13.0% | 1.0%
CCCC[C@]12Cc3ccccc3C(O1)c1c(c3ccccc3oc1=O)O2 | 14.0%[10 µM] | . | -8.9%[10 µM] | -0.2%[9.22 µM]
N/C(=N\C(=S)Nc1ccccc1)c1ccccc1 | 7.94µM* | . | ? | 0.3%
O=C(/C=C/c1ccco1)NC(=S)Nc1cccc([N+](=O)[O-])c1 | ? | -16.0% | ? | 4.9%
COc1ccc(/C=C2\N=C(C)OC2=O)cc1[N+](=O)[O-] | 13.3% | 3.4% | 0.0% | 0.5%
COc1ccccc1Nc1nc(N)nc(CSC(=S)N2CCC(C)CC2)n1 | 0.126µM* | -24.5%[46.1 µM] | 5.01µM* | 0.1%
SMILES | RORgamma inh | NPSR antagonist | Gal4-VP16 FLuc | B2AR arrestin
NS(=O)(=O)c1ccc(NC(=S)Nc2ccn(Cc3cccc4ccccc34)n2)cc1 | 10µM* | -46.0% | ? | 0.0%
Cc1sc(NC(=O)/C=C/c2ccc(C(C)C)cc2)c(C#N)c1C | -3.1% | -10.5%[46.1 µM] | -2.5% | 0.1%
COc1ccc(N=C2NN=C(c3ccc4c(c3)OCCO4)CS2)cc1 | 6.5% | -7.0%[46.1 µM] | 23.8% | 0.5%
CCOC(=O)c1ccccc1NC(=O)c1cn(CC)c2nc(C)ccc2c1=O | 11.2µM* | -19.6%[46.1 µM] | ? | -0.5%
CC1(C)C(=O)C=C[C@@]2(C)C1C=C[C@@]1(C)C2CC[C@@]2(C)C(c3ccoc3)OC(=O)C3OC312 (stereo partly specified) | 7.08µM* | . | 6.3% | .
Cc1cccc(/C=N\N=C\c2cccc(C)c2)c1 | 3.5% | . | -7.7% | 5.9%
NC(N)=NC(=S)Nc1ccc(Cl)cc1 | ? | -14.1% | ? | -0.5%
COCC1CCN(Cc2c(C(=O)N3CCc4ccccc4C3)nc3ccc(Cl)cn23)C1 (stereo unspecified) | 8.1% | . | 13.6% | -0.3%
COc1cc(/C=C2/CC/C(=C/c3ccc(O)c(OC)c3)C2=O)ccc1O | -41.2% | -17.6% | ? | 0.3%
CCC[C@@H]1C[C@@]1(CCC)[C@@H](NC(=O)Oc1ccccc1)c1ccc(C(=O)OC)cc1 | -16.3% | . | -0.8% | .

High-throughput results: PubChem BioAssay, National Center for Advancing Translational Sciences (NCATS)
